# Experimental data reported in PubChem BioAssay (Tox21).
# Results filed as inconclusive are left out. The source made the active and inactive calls. The call rests on the fitted dose curve; in most records, active means well fitted inhibition curve with a large enough effect in the signal ratio in the repeat runs (not every such curve was filed as active); inconclusive means weak or mixed curves, or effect the other way; inactive means no such curve, though single readings can be large or run the other way; the % refers to the signal ratio.
# Target: Vitamin D3 receptor (Homo sapiens) (UniProt P11473)
# Assay: qHTS assay to identify small molecule antagonists of the vitamin D receptor (VDR) signaling pathway (AID 743223)
# Settings: VDR-UAS-bla HEK293T, beta-lactamase FRET ratio, 16 h; series mostly up to 61 µM
# Summary of the method: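 VDR-bla cells were plated, incubated 4 h at 37C, then given compound and 1alpha,25-dihydroxyvitamin D3 (3 nM final). After 16 h at 37C, LiveBLAzer B/G FRET substrate was added for 2 h at room temperature and fluorescence read.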
# Vitamin D3 receptor (Homo sapiens), sequence (P11473 whole entry, looked up): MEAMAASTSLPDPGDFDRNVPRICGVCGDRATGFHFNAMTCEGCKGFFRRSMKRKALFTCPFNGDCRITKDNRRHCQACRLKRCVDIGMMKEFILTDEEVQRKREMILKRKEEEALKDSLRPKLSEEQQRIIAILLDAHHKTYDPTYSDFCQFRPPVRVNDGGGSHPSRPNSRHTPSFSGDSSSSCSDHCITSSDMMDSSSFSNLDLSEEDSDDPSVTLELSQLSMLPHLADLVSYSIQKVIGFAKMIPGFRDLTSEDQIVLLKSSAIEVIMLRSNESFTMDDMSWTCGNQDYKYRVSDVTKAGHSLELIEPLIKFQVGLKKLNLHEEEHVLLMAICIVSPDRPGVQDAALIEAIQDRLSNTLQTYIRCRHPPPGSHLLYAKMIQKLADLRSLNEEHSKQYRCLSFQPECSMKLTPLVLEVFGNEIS
row,SMILES,outcome
1,CC(C)C1CCC(C(=O)N[C@H](Cc2ccccc2)C(=O)O)CC1 (some centres undefined),inactive
2,CCOc1ncc(F)c(=O)[nH]1,inactive
3,COc1cc(NS(=O)(=O)c2ccc(N)cc2)nc(C)n1,inactive
4,COc1ccc(-c2cc(=S)ss2)cc1,inactive
5,CCO[Si](C)(CCCOCC1CO1)OCC (centres undefined),inactive
6,O=C1c2ccccc2C(=O)c2c(O)ccc(O)c21,inactive
7,CC(C)N=C=NC(C)C,inactive
8,CCCCCCCCCCCC(=O)OCC(O)CO (centres undefined),inactive
9,CCCCCCCCCCCCCCN(C)C,inactive
10,CC[C@H]1OC(=O)[C@H](C)[C@@H](O[C@H]2C[C@@](C)(OC)[C@@H](O)[C@H](C)O2)[C@H](C)[C@@H](O[C@@H]2O[C@H](C)C[C@H](N(C)C)[C@H]2O)[C@](C)(O)C[C@@H](C)C(=O)[C@H](C)[C@@H](O)[C@]1(C)O,inactive
11,c1ccc2sc(SSc3nc4ccccc4s3)nc2c1,inactive
12,CC(=O)OCC(=O)[C@@]1(OC(C)=O)[C@@H](C)C[C@H]2[C@@H]3C[C@H](F)C4=CC(=O)C=C[C@]4(C)[C@@]3(F)[C@@H](O)C[C@@]21C,inactive
13,CCN(CC)CCOc1ccccc1C(=O)CCc1ccccc1,inactive
14,O=S(=O)(O)CO,inactive
15,CC(C(=O)O)c1ccc(C(=O)c2cccs2)cc1 (centres undefined),inactive
16,CCOC(=O)c1c(N)sc2c1CCN(Cc1ccccc1)C2,inactive
17,CCN(Cc1cccc(S(=O)(=O)O)c1)c1ccc(C(=C2C=CC(=[N+](CC)Cc3cccc(S(=O)(=O)O)c3)C=C2)c2ccc(O)cc2S(=O)(=O)[O-])cc1,inactive
18,O=C(O)c1cccc(C[C@@H]2COc3ccc(OCc4nc5cc(F)ccc5s4)cc3[C@@H]2O)c1,inactive
19,CCN(CC)c1ccc(C(=C2C=CC(=[N+](CC)CC)C=C2)c2ccc(S(=O)(=O)O)cc2S(=O)(=O)[O-])cc1,inactive
